Source: paper PMC12136788
Where a chain is given by its changes, count along the chain named. Over roughly 24,000 sequences, “enrichment r” has its median near 0.99; the highest 2% begin near 3.7. The sample holds the highest values, similar sequences and a random draw of the others, so the mix is not that of the screen.

T1: UNK ZnF1-3 (human, UniProt Q9C0B0 31-174)
T1 sequence: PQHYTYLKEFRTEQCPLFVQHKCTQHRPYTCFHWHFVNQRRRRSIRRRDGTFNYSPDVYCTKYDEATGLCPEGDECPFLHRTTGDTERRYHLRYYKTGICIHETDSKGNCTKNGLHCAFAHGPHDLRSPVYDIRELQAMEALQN

B1: 44216504_44217224_307_CDS_ENSG00000096384_ENST00000371646|human|control|control (ssRNA)
RNA: GGGAGUUCUACAGUCCGACGAUCCAAAGUCAGGGUACGUUCCUGAGGGUUGGGGAUGAUGUCAAUUUUCAGCUCUUUACCACUGUCCAACUUCGAAGGGUCUGUCAGGCUCUCAUAGCGAAUCUUGUCCAAGGCAUCAGAAGCCAACAGAGGAUUGAGCAUCA
B2: chr16:49524686:49524687:-_ENSG00000102935_ENST00000562871|hu_mus|FALSE|FALSE (ssRNA)
RNA: GGGAGUUCUACAGUCCGACGAUCAAUUAAAAGGAAAUAUUCAGACAAUAGCCAAGCAAUCACAUCACGAUGCACAAUUACCUAGAAUUGCAAUUAAAAAGUAGUUAACUGAAGGGGGGGGGGGGGAGAAAGAAAAACAAGAAACAACAGAGGAUUGAGCAUCA
B3: chr7:138235809:138235810:+_ENSG00000122779_ENST00000415680|hu_mus|FALSE|FALSE (ssRNA)
RNA: GGGAGUUCUACAGUCCGACGAUCAGAAGCAUCACACCUUGCACGAAGAAGGUGCCGUAACCUGUAUGUAAUCAGCCGCUUGCUGUACAGCAAGGCUGUGCUGCUGCCACUGGAAACAGCCCAUUUAGAAAAAUGCAUGACGUGCAACAGAGGAUUGAGCAUCA
B4: chr3:67279072:67279073:+_ENSMUSG00000027774_ENSMUST00000077271|mus_mus|FALSE|FALSE (ssRNA)
RNA: GGGAGUUCUACAGUCCGACGAUCUGCCCAGAAUCCUACCUCUUGAUGAGAGGACUGUGAGUUUUGAGGCCAACAGGGGCUAUAUACACACAGCCCUUAUGUCCAAAAAAAAAAAAAGCAGUGAAGUAAAUUUAUAUAUAUUUUCAACAGAGGAUUGAGCAUCA
B5: 55340085_55340205_1272_CDS_ENSMUSG00000021488_ENSMUST00000099490|mouse|control|control (ssRNA)
RNA: GGGAGUUCUACAGUCCGACGAUCUUCUUUCUGUUUCCCUCUUUUCCUAAGGACAGGUAGUUCUUCAAAUUGAUGUCUGCCUUCAAACAUGACGAUUGCUUUUCCAGCCACCCAGGCUUUUUCAGAAGGGUCUCCAAAAGCCUCCAACAGAGGAUUGAGCAUCA
B6: chr2:203071746:203071747:-_ENSG00000116030_ENST00000392246|hu_hu|FALSE|FALSE (ssRNA)
RNA: GGGAGUUCUACAGUCCGACGAUCCACCACAAGCCUGAAAAUGCAAUGUCCUGAAAAAGGUGACCUCUCUGUGCACACGUAAUUUUUAAAAAGGAGAGGGUAAUAUGAAGGGGACUGAGGCUUGAUCACCAAAAAUCAGCACAACAACAGAGGAUUGAGCAUCA
B7: chr7:151048522:151048523:+_ENSG00000013374_ENST00000566856|hu_mus|hu_hu_hu_mus_True|48_98 (ssRNA)
RNA: GGGAGUUCUACAGUCCGACGAUCCUGUUUCUUAUUUAUGACAAUUUUGAUGUAAUUUUCUUGAAAUCCGAAAGUUUCAGCUAUUUGGGACCUCAGUUCUCUACCAGUGACAUGCAAGCGGGUCUCCAACAAGCUUUUCUUAUCCAACAGAGGAUUGAGCAUCA
B8: chr3:120321071:120321072:+_ENSG00000065518_ENST00000184266|hu_hu|FALSE|FALSE (ssRNA)
RNA: GGGAGUUCUACAGUCCGACGAUCUCAUUGCCAGACUUAAUAUGAGAGGUGAAAUGUUCGAUCCAAUUUUCCUUCCUGGAUAAGUUUUUCUUUCCUAUCCCUCUCAGUUUUGAUAAUAUAAUAAAUGAAGAUGAGGGGCCCAAACAACAGAGGAUUGAGCAUCA
B9: chr1:133829981:133829982:+_ENSMUSG00000026434_ENSMUST00000062264|mus_hu|FALSE|FALSE (ssRNA)
RNA: GGGAGUUCUACAGUCCGACGAUCUAUCAGAAAUAUAGAAUACAUUUUUCAAUCUAAUGAAUUAAUUUUAAAAGGGACCCUAAACAAGAAGCCCAAUCAAAUGCACACAAGUAAUCUAGAAGACAUGAUUACCUCUAAAAUAUGCAACAGAGGAUUGAGCAUCA
B10: chr1:133829981:133829982:+_ENSMUSG00000026434_ENSMUST00000062264|mus_hu|motif|central (ssRNA)
RNA: B9 RNA with U80G, A81G
B11: chr15:83907240:83907241:-_ENSMUSG00000018865_ENSMUST00000082365|mus_mus|motif|central (ssRNA)
RNA: GGGAGUUCUACAGUCCGACGAUCGCUGUGAAAGAUACUAAUUCUUGGUGCAGUCUGGCAUCUGUGGGGCCUCUUCCACACCGGCCAGUGCCUUCAGAUGCCACCCGCAGCCUCGGGCCAGCUUCCCUGCCGAAACAUUCCUUGCAACAGAGGAUUGAGCAUCA
B12: chr2:242276830:242276831:+_ENSG00000168385_ENST00000391971|hu_mus|FALSE|FALSE (ssRNA)
RNA: GGGAGUUCUACAGUCCGACGAUCUAAGGGCUUCAGUCCAUGUCCAAAAGGUGAAAUGAAGUAGAAGCAACAAUGUACCCUGUUAUCAAUGAUGUGACGCCUGUUCAGUCCACUCUCAUCAUGUAGGUAGCGUUCAAACUGCUCCAACAGAGGAUUGAGCAUCA
B13: chr17:45747064:45747065:+_ENSG00000108424_ENST00000290158|hu_hu|hu_hu_hu_mus_True|28_58 (ssRNA)
RNA: GGGAGUUCUACAGUCCGACGAUCGCCCACAGUCCACGCUGUUGUGUCUCGAACAACUACACUGGGGUCUUUCAUUAAUUCUAUUAGGGUGGGCAUAGCCUGUAUGACUAGUGGUUUCAGUUGAUUAGGCUCUGGUCCUUCCAACAACAGAGGAUUGAGCAUCA
B14: chr1:52246310:52246311:-_ENSMUSG00000026103_ENSMUST00000114513|mus_mus|motif|central (ssRNA)
RNA: GGGAGUUCUACAGUCCGACGAUCGCCCAUCUUGUCAAGAGGAGGAGACCAACACAUCAUGCCCAUGACGUUGGGGACAACGGAAAGAAUACCCCCAGCAACUCCAGAUUUUGCAGGAAGACCAACAUGGAACGCAAACUGCCCCAACAGAGGAUUGAGCAUCA

target: T1, UNK ZnF1-3; experiment: nsRBNS (natural sequence RNA bind-n-seq); RBNS binding buffer (assumed for nsRBNS): 25 mM Tris pH 7.5, 150 mM KCl, 3 mM MgCl2, 0.01% Triton X-100, 500 ug/ml BSA, 20 U/ml SUPERase-In, 4 C; UNK is unkempt and MSI1 is Musashi-1; names of the RNAs are library labels; protein concentration not given here; high values mean tight binding

| Binder | binding signal |
| --- | --- |
| B1 | 0.999 enrichment R |
| B2 | 1.26 enrichment R |
| B3 | 0.971 enrichment R |
| B4 | 4.32 enrichment R |
| B5 | 0.635 enrichment R |
| B6 | 3.8 enrichment R |
| B7 | 0.854 enrichment R |
| B8 | 2.02 enrichment R |
| B9 | 4.97 enrichment R |
| B10 | 5.06 enrichment R |
| B11 | 0.646 enrichment R |
| B12 | 0.794 enrichment R |
| B13 | 0.639 enrichment R |
| B14 | 1.07 enrichment R |
